Inconclusive results are not listed. Unmarked numbers belong to inactive results. Calls of active or inactive are those of the source. Calls follow the shape of the dose curve; as a rule, active = well fitted inhibition curve with a large enough effect; inconclusive = small, poorly fitted or top-dose-only effect; inactive = no such curve, though single readings can be large or run the other way.
Test: qHTS Screen of the MIPE 4.0 Collection Against Ewings Sarcoma (TC32) (AID 1259256); also: nearly all actives have a fitted effect of over 45% in size;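 as to viability (percent of control): 100% = DMSO-treated cells and 0% = medium-only wells without cells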
Conditions: TC32 Ewing sarcoma viability, CellTiter-Glo, 48 h; series mostly up to 45.8 µM; viability (percent of control): at the top concentration
How it was run: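 Dose series incubated 48 h with cells in RPMI plus 5% FBS, glutamine and penicillin/streptomycin; cell viability then quantified via CellTiter-Glo.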
Potency is read from the fitted curve at half-maximal effect.

SMILES | Potency | viability (percent of control) [%]
CCCCc1nc2cc(C=CC(=O)NO)ccc2n1CCN(CC)CC | 93.5 nM (active) | –
COc1cc2c(Oc3ccc(NC(=O)C4(C(=O)Nc5ccc(F)cc5)CC4)cc3F)ccnc2cc1OCCCN1CCOCC1 | 1660 nM (active) | –
COc1cc2ncnc(Nc3ccc(F)c(Cl)c3)c2cc1NC(=O)C=CCN1CCCCC1 | 2960 nM (active) | –
Nc1cc(C(F)(F)F)c(-c2cc(N3CCOCC3)nc(N3CCOCC3)n2)cn1 | 264 nM (active) | –
CC1(C)CCC(c2ccc(Cl)cc2)=C(CN2CCN(c3ccc(C(=O)NS(=O)(=O)c4ccc(N[C@H](CCN5CCOCC5)CSc5ccccc5)c(S(=O)(=O)C(F)(F)F)c4)cc3)CC2)C1 | 5260 nM (active) | –
CCS(=O)(=O)c1cccc(-c2cc(C(=O)NC3CCN(C)CC3)c(C)c3[nH]c4ncc(C)cc4c23)c1 | 235 nM (active) | –
Nc1ccc(C(=O)c2cc3c(ccc4ccccc43)[nH]2)cc1 | 1870 nM (active) | –
O=C(O)CCCc1c[nH]c2ccccc12 | – | 108
CCn1cc(-c2ccnc3[nH]c(-c4cccc(CN(C)C)c4)cc23)c(-c2ccc(NC(=O)N(C)C)cc2)n1 | 46.9 nM (active) | –
Cn1c(=O)n(-c2ccc(C(C)(C)C#N)cc2)c2c3cc(-c4cnc5ccccc5c4)ccc3ncc21 | 33.2 nM (active) | –
CN1CCC(CNc2ccc3ncc(-c4cccc(OC(F)(F)F)c4)n3n2)CC1 | 13200 nM (active) | –
Nc1nccc(Oc2ccc(NC(=O)c3c[nH]cc(-c4ccc(F)cc4)c3=O)cc2F)c1Cl | 2640 nM (active) | –
Cc1cc(Nc2cc(N3CCN(C)CC3)nc(Sc3ccc(NC(=O)C4CC4)cc3)n2)n[nH]1 | 1180 nM (active) | –
